# Screening results from PubChem.
# HepG2 viability: HepG2 cytotoxicity, counter-screen for TGF-b inhibitors | HepG2 CAGA-GFP viability, ATP luminescence, 18 h | AID 588856 | actives 0.76% (n = 410,000) | Potency, µM (top dose mostly 46.1 µM), for inactives: top-dose activity change, negative = cytotoxicity, most hits filed as cytotoxic; further: potency means the concentration at half of the fitted maximal effect
#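 CellTiter-Glo luminescence gave cytotoxicity after 18 hours at 37 degrees C. The cells were HepG2 CAGA-GFP in 1% FBS DMEM, stimulated with 500 pg/mL TGF-beta after compound addition. %Activity was normalised to no-cell wells (complete cell-killing) and DMSO (no toxicity), and curves were fitted and classified.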
# HT1080 IDH1KD tx: toxicity to HT-1080 IDH1 knockdown cells (counter line) | actives 2% (n = 360,000) | Potency, µM (series often up to 46.1 µM), for inactives: at the top dose activity, negative = toxicity, usual class: cytotoxic | HT-1080 IDH1 knockdown viability, ATP luminescence, 48 h;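 further: potency means the concentration at half of the fitted maximal effect; 0% = DMSO wells and -100% = cell-free medium wells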
#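 CellTiter-Glo luminescence after 48 h compound exposure at 37 degrees C of IDH1-knockdown HT-1080 cells in 5% FBS RPMI. %Activity scaled between DMSO wells and cell-free media wells, with curves fitted and assigned curve classes.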
# TGFb inhibitor: inhibitors of TGF-b signaling; HepG2 CAGA-GFP TGF-b/SMAD3 reporter, GFP fluorescence, 18 h; TGF-beta stimulated, 500 pg/mL final; Potency, µM (doses to about 46.1 µM), for the others: at the highest dose activity, negative = inhibition, hits mostly inhibitors; actives 1.2% (n = 410,000); further: potency means the concentration at half of the fitted maximal effect; on the % scale 0 is the no-effect control and ±100 the full control effect; nearly all actives have a fitted effect of over 65% in size
#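 HEPG2 CAGA-GFP cells (1000/well, DMEM with 1% FBS) were pre-incubated 2 h at 37 degrees C, given compound by pin tool, then stimulated with TGF-beta at 500 pg/mL final for 18 h before per-cell GFP fluorescence imaging.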
# IL-1B inflam inh: blocks inflammasome-driven IL-1 beta release | THP-1 LPS/ATP IL-1B secretion, AlphaLISA, 16 h; stronger effect = lower value | activity change, % at 57.5 µM | actives 4.7% (n = 360,000); in the data active means activity change below about -50%; inconclusive means mostly about -30% to -49%; further: on the % scale 0 is the no-effect control and ±100 the full control effect
#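 THP-1 cells pretreated 1 hr with compounds (up to 57.5 uM final), then stimulated with LPS (250 ng/mL final) plus ATP (1.25 mM final); secreted IL-1B measured by AlphaLISA after 16 hr, decreased signal indicating inhibition.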
# HT1080NT lethal: kills 2HG-producing HT-1080-NT fibrosarcoma cells; HT-1080-NT fibrosarcoma viability, CellTiter-Glo ATP luminescence, 48 h; Potency, µM (titrated, usually from 46.1 µM), for inactives: at the top dose activity, negative = less viability, hits mostly cytotoxic; actives 1.6% (n = 360,000); AID 686970;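 further: NT is the 2HG producing partner of a matched IDH1 knockdown line; potency means the concentration at half of the fitted maximal effect; 0% = DMSO-treated cells and -100% = media-only wells without cells; nearly all actives have a fitted effect of over 55% in size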
#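 HT-1080-NT fibrosarcoma cells (2HG-overproducing), 750 cells/well in RPMI with 5% FBS, dosed after 2 h and incubated 48 h at 37C. CellTiter-Glo luminescence normalized to DMSO and no-cell wells; concentration-response curves fitted and classed.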
# Giardia killer: Giardia lamblia killing; actives 0.15% (n = 340,000); Giardia lamblia trophozoite viability; activity change, % at 7.66 µM, hits read low; in the data active means activity change below about -80%; inconclusive means between about -30% and that limit;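 further: parasites exposed to compound for two days anaerobically before the ATP read; on the % scale 0 is the no-effect control and ±100 the full control effect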
#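 Giardia trophozoites, 100 cells per well, were exposed to compounds for 48 hrs at 37 deg C under anaerobic conditions; viability was then read as ATP content by bioluminescence after 15-30 min at room temperature.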
# An asterisk follows results filed as active; ? = inconclusive; · = no result shown. Compounds with a hit are over-represented: about 6.5% of the library has one in this group of screens. Unless noted, the call rests on the fitted dose curve; in most records, active means well fitted curve in the direction sought with a large enough effect; inconclusive means small, poorly fitted or top-dose-only effect, or another doubt; inactive means no such curve, though single readings can be large; an effect the other way counts as inactive or inconclusive.
SMILES,HepG2 viability,HT1080 IDH1KD tx,TGFb inhibitor,IL-1B inflam inh,HT1080NT lethal,Giardia killer
CCS(=O)(=O)c1ccc(N=Nc2ccc(O)c3ncccc23)c(OC)c1,-1%,5.2µM*,?,111,1.5µM*,18
CCOC(=O)c1nnn(-c2ccc([N+](=O)[O-])cc2[N+](=O)[O-])c1C,16µM*,?,10µM*,?,?,?
Cc1nc(N2CCCCCC2)c2ccccc2n1,-1%,-8%,?,66,-7%,0
Cc1cccc(C)c1NC(=O)C1C(c2ccc3c(c2)OCO3)=Nc2ccccc2N1C(=O)c1ccccn1 (stereo not given),·,-8%,·,40,-11%,·
O=C1S/C(=C/c2ccccc2F)C(=O)N1CCN=C1NS(=O)(=O)c2ccccc21,-10%,-8%,-2%,-97*,-3%,-20
Cc1nn(Cc2c(Cl)cccc2Cl)c(C)c1NC(=O)c1cn(-c2ccccc2)nc1-c1ccccc1,-2%,4.1µM*,-21%,28,3.7µM*,9
COc1ccc2[nH]c(=O)c3c(c2c1)OC(C)(C)C=C3,4%,?,?,-106*,?,1
Cc1ccc(C(=O)NNC(=O)COc2ccc(Cl)cc2C)o1,2%,2%,2%,-54*,6%,4
CCOc1ccc(/C=C/C(=O)Nc2ccc3nc(N(CC)CC)cc(C)c3c2)cc1OC,-56%,·,?,·,·,·
CCOc1ncccc1C(=O)OC(C)C(=O)Nc1ccc(Cl)cn1 (stereo not given),13%,0%,?,27,4%,6
Nc1nc2ccc([N+](=O)[O-])c(N)c2s1,-11%,-12%,-3%,0,-10%,9
O=C(c1ccccc1Nc1ccc(SC(F)F)cc1)N1CCCCC1,-20%,-8%,-13%,?,1%,3
CCCCCC(=O)NNC(=S)NC(=O)c1ccccc1[N+](=O)[O-],-45%,?,82%,174,-27%,-11
COc1ccccc1Nc1cc(C)nc(Nc2ccccc2OC)n1,-41%,1%,-10%,-14,1%,-14
Cn1cnc([N+](=O)[O-])c1NCc1ccccc1,-22%,9%,-10%,10,18%,6
CCOC(=O)COc1cccc2c(=O)n(CC(=O)NCCc3ccccc3)ccc12,-46%,-1%,1%,-1,0%,-13
Cc1nnc(NC(=O)CSc2nnc3ncccn23)s1,0%,5%,3%,-1,1%,17
O=C(C[C@H]1C[C@H](C(=O)N2CCCCC2)[C@@]2(CCc3ccccc3)c3[nH]c4cc(-c5ccco5)ccc4c3CCN2C1=O)NCCN1CCOCC1,-99%,?,?,-58*,?,-5
O=C(Nc1ccc(N2CCOCC2)c(Cl)c1)c1cc2ccccc2o1,12%,?,0%,-78*,?,-17
CCCCCOC(=O)NCC(O)c1ccccc1 (stereo not given),-9%,-4%,-1%,-3,-7%,-10
Cc1ccc(NC(=O)c2nc[nH]c2C(=O)NCCCCCNC(=O)OC(C)(C)C)cc1,-55%,-28%,?,-62*,?,-21
Cc1ccccc1Cn1c(SCc2ccc(C(=O)N3CCCCC3)cc2)nc2ccncc21,-30%,·,13µM*,·,·,·
C/C(=N/NC(=O)c1ccccn1)c1ccncc1,1%,10%,20%,-6,6%,-2
CC1CCCN(CCCNC(=O)c2ccc3c(c2)N(Cc2ccc(F)cc2)C(=O)c2ccccc2S3=O)C1 (stereo not given),-48%,?,?,-58*,?,-3
COc1ccccc1CNC(=O)COC(=O)c1ccc(C(=O)c2ccccc2)cc1,2%,-7%,20%,8,-1%,-17
CCC[C@@H]1CCCO[C@@](C(=O)NCc2cc(C)n(C)n2)(C(F)(F)F)C1,-17%,2%,-6%,-8,-27%,24
